In PubChem BioAssay (EPA / NIEHS) one finds outcome and AC50 data, which are given here for 15 molecules.

Each structure is given as a SMILES string. Results filed as inconclusive are left out. Calls of active or inactive are those of the source. The calls were made as follows, unless noted: active = hit-call score of the fitted dose curve at least 0.9, where 1 is the maximum; inactive = score below 0.9.

Assay [1] is described as follows: ATG_NFI_CIS: Attagene CIS-FACTORIAL HepG2 Assay for human Nuclear Factor I (NFI) (AID 2282989). The note with it: HepG2 cis-regulatory reporter, NFI response element transcription; actives raise or lower the signal. Put shortly:
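Reporter transcription driven by endogenous transcription factors in HepG2 cells; 24 h treatment. Quantitation by labelled RT-PCR fragments on capillary electrophoresis, gain- or loss-of-signal relative to DMSO.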

Assay [2] concerns the target Myc proto-oncogene protein (Homo sapiens) (UniProt P01106). Kind of assay: ATG_Myc_CIS: Attagene CIS-FACTORIAL HepG2 Assay for human Myelocytomatosis (Myc) Proto-Oncogene Transcription Factor (AID 2282990). To be noted: HepG2, Attagene cis-reporter transcription factor activity; actives raise or lower the signal. Put shortly:
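DMSO-normalised, bidirectionally fitted reporter mRNA signal. HepG2 cells transfected with cis reporter constructs, treated 24 h; transcripts detected by RT-PCR, 6-FAM primer extension and CE.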

Assay [3] in a line: ATG_NRF2_ARE_CIS: Attagene CIS-FACTORIAL HepG2 Assay for human Nuclear Factor Erythroid 2 Related Factor 2 (NFR2) response to Antioxidant Response Elements (ARE) (AID 2282992).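 As to AC50: reporter mRNA level measured by RT-PCR and capillary electrophoresis fluorescence.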 To be noted: HepG2 Attagene ARE/NRF2 reporter, transcription factor activity; actives raise or lower the signal. Put shortly: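 HepG2 cells transiently transfected with multiplexed cis-element reporter constructs, 24 h after chemical dosing; reporter mRNA quantified by RT-PCR, fluorescent primer extension, HpaI digestion and capillary electrophoresis. Bidirectional fit relative to DMSO.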

Assay [4] in a line: ATG_Oct_MLP_CIS: Attagene CIS-FACTORIAL HepG2 Assay for human Octamer-Binding Transcription Factor (Oct) (AID 2282993). To be noted: HepG2 Attagene cis-factorial Oct reporter, mRNA; actives raise or lower the signal. Put shortly:
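Transfected HepG2 cells, 24 h treatment. Reporter mRNA quantified by RT-PCR–capillary electrophoresis; bidirectional fitting against DMSO.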

For assay [5], the target named is Cellular tumor antigen p53 (Homo sapiens) (UniProt P04637). As to the kind of experiment: ATG_p53_CIS: Attagene CIS-FACTORIAL HepG2 Assay for human p53 Transcription Factor (AID 2282994). To be noted: HepG2 p53 cis-element reporter, Attagene mRNA; actives raise or lower the signal. Put shortly:
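HepG2 cells transiently transfected with cis-regulated multiple reporter transcription units, dosed 24 h. Reporter mRNA measured by RT-PCR, 6-FAM primer extension, HpaI digestion and capillary electrophoresis; bidirectional fit relative to DMSO.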

In assay [6] the target is human Peroxisome Proliferator-activated Receptor delta (PPARd), PPARD (gene 5467) (UniProt Q03181). As to the kind of experiment: ATG_PPARd_TRANS: Attagene TRANS-FACTORIAL HepG2 Assay for human Peroxisome Proliferator-activated Receptor delta (PPARd) (AID 2283002; active = hit-call score of the fitted dose curve at least 0.9, where 1 is the maximum). Put shortly: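 Measured quantity: GAL4-UAS reporter transcript induction in HepG2 after 24 h chemical dosing, with NR-Gal4 chimeras supplied by transient transfection. Detection by RT-PCR and capillary electrophoresis; upward fit against DMSO.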

Assay [7] addresses Retinoic acid receptor alpha (Homo sapiens) (UniProt P10276). Kind of assay: ATG_RARa_TRANS: Attagene TRANS-FACTORIAL HepG2 Assay for human Retinoic Acid Receptor alpha (RARa) (AID 2283005; active = hit-call score of the fitted dose curve at least 0.9, where 1 is the maximum). Put shortly:
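HepG2 cells transiently transfected with multiple reporter units expressing chimeric RARα-GAL4 fusion, with GAL4-UAS-driven reporters. After 24 h compound exposure, reporter mRNA induction quantified by RT-PCR and capillary electrophoresis with fluorescent labeling; gain-of-signal fitted relative to DMSO control.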

The target in assay [8] is human Retinoic Acid Receptor gamma (RARg), RARG (gene 5916) (UniProt P13631). As to the kind of experiment: ATG_RARg_TRANS: Attagene TRANS-FACTORIAL HepG2 Assay for human Retinoic Acid Receptor gamma (RARg) (AID 2283009; active = hit-call score of the fitted dose curve at least 0.9, where 1 is the maximum). Put shortly:
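HepG2 transiently transfected with GAL4-UAS reporter units and chimeric NR-Gal4 constructs; 24 h compound exposure. Reporter mRNA quantified by RT-PCR, FAM labeling, HpaI digestion and capillary electrophoresis; gain-of-signal versus DMSO.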

The target of assay [9] is human Peroxisome Proliferator-activated Receptor alpha (PPARa), PPARA (gene 5465) (UniProt Q07869). As to the kind of experiment: ATG_PPARa_TRANS: Attagene TRANS-FACTORIAL HepG2 Assay for human Peroxisome Proliferator-activated Receptor alpha (PPARa) (AID 2283001; active = hit-call score of the fitted dose curve at least 0.9, where 1 is the maximum). Put shortly: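 Gain-of-signal endpoint: reporter mRNA induction relative to DMSO, detected by fluorescent RT-PCR and capillary electrophoresis. HepG2 cells transiently carried GAL4-UAS-driven reporter units plus NR-Gal4 fusion; exposure lasted 24 h.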

The target in assay [10] is Peroxisome proliferator-activated receptor gamma (Homo sapiens) (UniProt P37231). Kind of assay: ATG_PPARg_TRANS: Attagene TRANS-FACTORIAL HepG2 Assay for human Peroxisome Proliferator-activated Receptor-gamma (PPARg) (AID 2283007; active = hit-call score of the fitted dose curve at least 0.9, where 1 is the maximum). Put shortly:
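Read-out: reporter mRNA induction, detected by fluorescence after RT-PCR and capillary electrophoresis. Transiently transfected human HepG2 liver cells carrying a chimeric NR-Gal4 construct were dosed for 24 h; activity was fitted upward relative to DMSO.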

In assay [11] the target is Nuclear receptor subfamily 1 group I member 2 (Homo sapiens) (UniProt O75469). Kind of assay: ATG_PXR_TRANS: Attagene TRANS-FACTORIAL HepG2 Assay for human Pregnane X Receptor (PXR) (AID 2283008; active = hit-call score of the fitted dose curve at least 0.9, where 1 is the maximum). Put shortly: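 HepG2 cells transiently transfected with GAL4-UAS reporter units and PXR-Gal4 chimera, exposed 24 h. Reporter mRNA quantified by RT-PCR, fluorescent labelling, HpaI digestion and capillary electrophoresis; gain of signal vs DMSO.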

The target in assay [12] is human Retinoic Acid Receptor beta (RARb), RARB (gene 5915) (UniProt P10826). As to the kind of experiment: ATG_RARb_TRANS: Attagene TRANS-FACTORIAL HepG2 Assay for human Retinoic Acid Receptor beta (AID 2283004; active = hit-call score of the fitted dose curve at least 0.9, where 1 is the maximum). Put shortly: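 HepG2 cells were transiently transfected with GAL4-UAS reporter units that report activity of exogenous chimeric NR-Gal4 proteins, then exposed to compound for 24 h. Reporter mRNA was quantified by RT-PCR with capillary electrophoresis fluorescence, as gain of signal over DMSO.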

The target in assay [13] is human RAR-related Orphan Receptor beta (RORb), RORB (gene 6096) (UniProt Q92753). Kind of assay: ATG_RORb_TRANS: Attagene TRANS-FACTORIAL HepG2 Assay for human RAR-related Orphan Receptor beta (RORb) (AID 2283010; active = hit-call score of the fitted dose curve at least 0.9, where 1 is the maximum). Put shortly: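 HepG2 cells transiently transfected with GAL4-UAS reporter units expressing chimeric NR-Gal4 protein; reporter mRNA measured 24 h after dosing by RT-PCR, 6-FAM labelling and capillary electrophoresis. Gain-of-signal fitted relative to DMSO baseline.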
human RAR-related Orphan Receptor beta (RORb), RORB (gene 6096), sequence (Q92753 whole entry, looked up, the tested form may be a part): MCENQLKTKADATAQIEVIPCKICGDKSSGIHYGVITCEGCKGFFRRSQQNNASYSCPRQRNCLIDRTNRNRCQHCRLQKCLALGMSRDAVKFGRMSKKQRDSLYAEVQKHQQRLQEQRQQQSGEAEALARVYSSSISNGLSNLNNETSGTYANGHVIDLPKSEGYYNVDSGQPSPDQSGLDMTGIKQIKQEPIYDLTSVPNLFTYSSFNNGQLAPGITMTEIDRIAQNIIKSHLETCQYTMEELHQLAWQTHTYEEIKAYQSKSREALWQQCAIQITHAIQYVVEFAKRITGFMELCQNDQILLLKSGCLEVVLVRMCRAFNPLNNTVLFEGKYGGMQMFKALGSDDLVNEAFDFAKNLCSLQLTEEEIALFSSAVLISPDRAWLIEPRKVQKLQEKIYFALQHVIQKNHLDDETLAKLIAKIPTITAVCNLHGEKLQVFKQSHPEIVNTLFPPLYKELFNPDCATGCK

Cellular tumor antigen p53 (Homo sapiens), sequence (P04637 whole entry, looked up): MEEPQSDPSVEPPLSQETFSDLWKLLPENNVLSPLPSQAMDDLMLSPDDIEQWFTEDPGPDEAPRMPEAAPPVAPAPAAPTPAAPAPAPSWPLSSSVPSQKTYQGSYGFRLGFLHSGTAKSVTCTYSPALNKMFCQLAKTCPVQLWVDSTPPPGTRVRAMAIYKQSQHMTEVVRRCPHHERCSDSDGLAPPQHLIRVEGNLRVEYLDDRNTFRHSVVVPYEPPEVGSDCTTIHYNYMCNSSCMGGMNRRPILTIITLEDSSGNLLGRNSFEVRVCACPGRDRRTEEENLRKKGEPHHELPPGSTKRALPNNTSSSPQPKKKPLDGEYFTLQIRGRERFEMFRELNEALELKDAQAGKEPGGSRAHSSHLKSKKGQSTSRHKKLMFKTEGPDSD
Peroxisome proliferator-activated receptor gamma (Homo sapiens), sequence (P37231 whole entry, looked up, the tested form may be a part): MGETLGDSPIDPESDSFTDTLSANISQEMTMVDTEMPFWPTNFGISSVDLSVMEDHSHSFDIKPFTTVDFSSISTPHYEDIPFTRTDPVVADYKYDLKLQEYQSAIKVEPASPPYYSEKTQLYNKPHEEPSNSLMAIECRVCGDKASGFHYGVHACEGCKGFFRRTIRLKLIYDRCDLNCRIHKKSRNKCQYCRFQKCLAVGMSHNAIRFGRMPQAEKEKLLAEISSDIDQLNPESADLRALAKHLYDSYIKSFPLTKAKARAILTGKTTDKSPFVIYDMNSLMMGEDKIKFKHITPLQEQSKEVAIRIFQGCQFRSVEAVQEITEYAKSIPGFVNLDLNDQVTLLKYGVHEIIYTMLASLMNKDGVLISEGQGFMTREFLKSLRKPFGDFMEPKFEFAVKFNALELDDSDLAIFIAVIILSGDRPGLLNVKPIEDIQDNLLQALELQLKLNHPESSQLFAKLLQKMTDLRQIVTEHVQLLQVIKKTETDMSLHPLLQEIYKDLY
Myc proto-oncogene protein (Homo sapiens), sequence (P01106 whole entry, looked up): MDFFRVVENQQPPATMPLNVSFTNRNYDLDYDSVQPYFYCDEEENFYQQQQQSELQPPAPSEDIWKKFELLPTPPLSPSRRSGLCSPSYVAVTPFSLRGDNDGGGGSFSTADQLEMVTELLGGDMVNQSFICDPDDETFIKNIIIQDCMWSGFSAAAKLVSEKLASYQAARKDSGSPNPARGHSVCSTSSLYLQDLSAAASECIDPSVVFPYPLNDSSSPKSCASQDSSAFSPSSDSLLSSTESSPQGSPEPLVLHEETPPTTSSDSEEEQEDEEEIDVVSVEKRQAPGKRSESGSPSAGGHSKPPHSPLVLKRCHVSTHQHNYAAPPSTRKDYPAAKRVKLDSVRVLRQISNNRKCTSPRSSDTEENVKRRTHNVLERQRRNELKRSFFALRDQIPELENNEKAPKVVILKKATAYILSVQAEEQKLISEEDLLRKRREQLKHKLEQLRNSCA
Nuclear receptor subfamily 1 group I member 2 (Homo sapiens), sequence (O75469 whole entry, looked up, the tested form may be a part): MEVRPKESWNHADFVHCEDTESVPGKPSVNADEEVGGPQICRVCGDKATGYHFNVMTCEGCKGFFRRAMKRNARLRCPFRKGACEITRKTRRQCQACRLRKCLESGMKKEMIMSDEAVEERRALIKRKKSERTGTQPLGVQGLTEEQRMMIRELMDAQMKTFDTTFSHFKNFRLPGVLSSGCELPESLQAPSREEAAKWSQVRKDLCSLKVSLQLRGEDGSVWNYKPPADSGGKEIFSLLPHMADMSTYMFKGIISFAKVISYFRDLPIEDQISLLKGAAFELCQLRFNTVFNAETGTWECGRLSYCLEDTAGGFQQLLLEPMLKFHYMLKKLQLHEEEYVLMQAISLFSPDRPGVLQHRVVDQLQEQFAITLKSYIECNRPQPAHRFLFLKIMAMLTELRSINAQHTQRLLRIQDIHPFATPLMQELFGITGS
human Peroxisome Proliferator-activated Receptor alpha (PPARa), PPARA (gene 5465), sequence (Q07869 whole entry, looked up, the tested form may be a part): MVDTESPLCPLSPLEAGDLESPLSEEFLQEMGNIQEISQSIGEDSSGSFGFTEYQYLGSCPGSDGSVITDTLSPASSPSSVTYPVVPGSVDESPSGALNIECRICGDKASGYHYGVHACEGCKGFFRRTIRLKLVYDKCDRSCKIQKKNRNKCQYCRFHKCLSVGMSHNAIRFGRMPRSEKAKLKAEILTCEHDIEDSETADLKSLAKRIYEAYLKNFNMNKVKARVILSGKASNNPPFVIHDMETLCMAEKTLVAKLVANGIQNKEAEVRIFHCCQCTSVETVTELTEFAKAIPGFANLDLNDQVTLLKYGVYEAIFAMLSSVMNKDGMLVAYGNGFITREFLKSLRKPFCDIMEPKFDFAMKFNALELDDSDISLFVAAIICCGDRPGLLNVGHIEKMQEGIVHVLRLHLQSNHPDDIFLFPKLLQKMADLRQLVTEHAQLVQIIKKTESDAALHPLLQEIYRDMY
Retinoic acid receptor alpha (Homo sapiens), sequence (P10276 whole entry, looked up, the tested form may be a part): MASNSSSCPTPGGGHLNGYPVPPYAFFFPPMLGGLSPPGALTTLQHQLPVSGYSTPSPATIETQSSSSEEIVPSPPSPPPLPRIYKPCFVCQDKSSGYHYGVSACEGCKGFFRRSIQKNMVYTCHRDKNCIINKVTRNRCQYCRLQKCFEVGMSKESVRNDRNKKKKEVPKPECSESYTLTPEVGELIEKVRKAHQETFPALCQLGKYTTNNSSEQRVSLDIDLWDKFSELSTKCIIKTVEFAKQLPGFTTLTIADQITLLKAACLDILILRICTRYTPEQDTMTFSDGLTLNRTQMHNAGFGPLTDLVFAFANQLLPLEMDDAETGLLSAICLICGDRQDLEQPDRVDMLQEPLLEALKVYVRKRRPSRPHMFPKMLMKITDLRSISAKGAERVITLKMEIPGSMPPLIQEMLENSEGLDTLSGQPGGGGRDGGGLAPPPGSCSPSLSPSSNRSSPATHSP
human Retinoic Acid Receptor beta (RARb), RARB (gene 5915), sequence (P10826 whole entry, looked up, the tested form may be a part): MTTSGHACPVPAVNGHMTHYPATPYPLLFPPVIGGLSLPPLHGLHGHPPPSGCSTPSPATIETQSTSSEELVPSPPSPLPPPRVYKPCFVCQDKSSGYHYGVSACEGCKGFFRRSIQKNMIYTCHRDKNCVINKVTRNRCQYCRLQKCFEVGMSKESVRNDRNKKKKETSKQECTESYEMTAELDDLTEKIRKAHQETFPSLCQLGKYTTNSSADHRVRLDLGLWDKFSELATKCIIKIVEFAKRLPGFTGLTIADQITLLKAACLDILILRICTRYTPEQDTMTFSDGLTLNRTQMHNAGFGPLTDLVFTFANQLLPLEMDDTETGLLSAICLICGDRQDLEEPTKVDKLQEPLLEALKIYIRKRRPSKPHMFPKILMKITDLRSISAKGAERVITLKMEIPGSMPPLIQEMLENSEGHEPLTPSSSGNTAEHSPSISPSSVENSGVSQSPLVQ
human Peroxisome Proliferator-activated Receptor delta (PPARd), PPARD (gene 5467), sequence (Q03181 whole entry, looked up, the tested form may be a part): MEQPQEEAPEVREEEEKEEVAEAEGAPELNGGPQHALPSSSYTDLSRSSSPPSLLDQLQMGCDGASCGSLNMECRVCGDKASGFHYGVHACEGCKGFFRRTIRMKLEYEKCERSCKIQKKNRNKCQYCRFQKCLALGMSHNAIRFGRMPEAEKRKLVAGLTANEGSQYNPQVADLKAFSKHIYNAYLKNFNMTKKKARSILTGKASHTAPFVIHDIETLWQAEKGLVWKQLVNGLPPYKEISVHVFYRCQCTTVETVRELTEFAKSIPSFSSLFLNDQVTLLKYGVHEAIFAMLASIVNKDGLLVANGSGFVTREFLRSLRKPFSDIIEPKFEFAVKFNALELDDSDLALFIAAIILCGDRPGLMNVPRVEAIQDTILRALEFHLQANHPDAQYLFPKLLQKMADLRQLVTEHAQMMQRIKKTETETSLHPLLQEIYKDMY
human Retinoic Acid Receptor gamma (RARg), RARG (gene 5916), sequence (P13631 whole entry, looked up, the tested form may be a part): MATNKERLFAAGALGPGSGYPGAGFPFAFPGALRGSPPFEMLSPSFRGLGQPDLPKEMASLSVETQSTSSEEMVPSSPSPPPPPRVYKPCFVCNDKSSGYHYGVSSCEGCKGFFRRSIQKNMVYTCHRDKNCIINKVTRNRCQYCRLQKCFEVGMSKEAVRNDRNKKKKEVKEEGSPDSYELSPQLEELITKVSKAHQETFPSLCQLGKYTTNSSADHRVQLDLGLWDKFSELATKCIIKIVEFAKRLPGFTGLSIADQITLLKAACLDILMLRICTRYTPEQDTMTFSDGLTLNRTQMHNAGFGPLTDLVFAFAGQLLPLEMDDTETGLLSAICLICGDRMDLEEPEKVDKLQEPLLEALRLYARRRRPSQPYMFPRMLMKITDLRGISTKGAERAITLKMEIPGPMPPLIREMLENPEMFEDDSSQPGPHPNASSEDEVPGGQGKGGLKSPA

As to `O=CC1CC1`, the call in assay [1], in assay [2], in [3], in assay [4], in assay [5] and in [6] was inactive. In addition, the molecule was called inactive in assay [7] and in [8].
For the molecule `CC(C)=CC1CC(C)CCO1` (centres undefined), the call in assay [1], in assay [2], in assay [3], in [4], in assay [5] and in assay [9] was inactive. For the same molecule, the result in [7] was inactive.
Take `COc1c2ccoc2cc2oc(=O)ccc12`: the result in assay [1], in assay [2], in assay [3], in assay [4], in [5] and in [9] was inactive. In addition, the call in assay [10] was inactive. In addition, in [11], the concentration at half-maximal activity (AC50) was 36.6 µM (active).
Consider `N[C@H]1C(O)O[C@H](CO)[C@H](O)[C@@H]1O` (some centres undefined), for which the result in assay [1], in [2], in assay [3], in assay [4], in assay [5] and in assay [6] was inactive.
As to `O=C1C(N(CO)C(=O)NCO)N(CO)C(=O)N1CO` (centres undefined), the call in assay [1], in assay [2], in assay [3], in assay [4], in assay [5] and in assay [9] was inactive. Moreover, the molecule was called inactive in [12], in assay [7], in [10], in [8] and in assay [13].
Consider `Cc1cccc(N)n1`, for which the outcome in assay [1], in assay [2], in [3], in [4], in assay [5] and in assay [6] was inactive. Besides, the molecule was called inactive in assay [12] and in assay [13].
Consider `CCOC(=O)N1CCC(=C2c3ccc(Cl)cc3CCc3cccnc32)CC1`, for which the molecule was classed as inactive in assay [1], in [2], in assay [3], in assay [4] and in [6]. Moreover, in assay [5], the concentration at half-maximal activity (AC50) is 7.13 µM (active).
Turning to `Cc1cc(C)c(C)cc1C`, the result in assay [1], in assay [2], in assay [3], in [4], in [5] and in [6] was inactive. Besides, the result in assay [10] was inactive.
Regarding `c1ccc(CNCc2ccccc2)cc1`, the outcome in assay [1], in assay [2], in assay [3], in [4], in assay [5] and in assay [9] was inactive. For the same molecule, the result in assay [6], in assay [10] and in [11] was inactive.
Regarding `CCCCOCCOC(=O)COc1nc(Cl)c(Cl)cc1Cl`, the molecule was called inactive in assay [1], in assay [2], in assay [3], in assay [4], in assay [5] and in [9]. For the same molecule, the result in assay [7] and in assay [11] was inactive.
In the case of `CCN(CC#N)c1cccc(C)c1`, the call in assay [1], in assay [2], in assay [3], in assay [4], in [5] and in [6] was inactive. The molecule was classed as inactive in assay [12], in [10] and in [11].
Regarding `O=P(O)(O)Oc1ccccc1`, the call in [1], in [2], in assay [3], in assay [4], in assay [5] and in [9] was inactive. Further, in [7], the outcome was inactive.
`CC(=O)OCCC1CCCCC1`: the call in [1], in assay [2], in [3], in [4], in [5] and in assay [6] was inactive. In addition, the molecule was classed as inactive in [10] and in [11].
As to `O=C(O)CCCCCCCCCC(=O)O`, the call in [1], in assay [2], in assay [3], in [4], in assay [5] and in assay [9] was inactive. Further, the molecule was classed as inactive in [10], in assay [11] and in assay [13].
On to `CC(CC=O)c1ccccc1` (centres undefined), for which the molecule was classed as inactive in assay [1], in assay [2], in assay [4], in [5] and in assay [6]. The AC50 in assay [3] was 121 µM (active); in assay [10] it was 56.2 µM (active); in [11], 5.22 µM (active).

One may read the AC50 as the midpoint of the concentration-response curve, whichever way the signal moves.
